DT40 TDP1 no CPT = qHTS for Inhibitors of human tyrosyl-DNA phosphodiesterase 1 (TDP1): qHTS in cells in absence of CPT. DT40 Tdp1-/- hTDP1 cells, no CPT, ATP luminescence, 48 h. Potency, µM (series often up to 46.2 µM), for inactives: at the highest dose activity change, negative = growth inhibition, actives largely listed as inhibitors. hit rate 15% among 420,000. AID 686978, 2013; further: potency means the concentration at half of the fitted maximal effect; nearly all actives have a fitted effect of over 55% in size
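Growth of hTDP1-complemented DT40 Tdp1-knockout cells is measured by ATP luminescence after at least 48 hr compound exposure at 37 °C, with DMSO substituting for the 20 nM CPT used in the parallel screen.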
IL-1B inflam inh = qHTS for Inhibitors of Inflammasome Signaling: IL-1-beta AlphaLISA Primary Screen; hit rate 4.7% among 360,000; activity change, % at 57.5 µM; AID 743279, 2014; THP-1 LPS/ATP IL-1B secretion, AlphaLISA, 16 h; hits give low values; in the data active means activity change below about -50%; inconclusive means mostly about -30% to -49%
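THP-1 cells pretreated 1 hr with compounds (up to 57.5 uM final), then stimulated with LPS (250 ng/mL final) plus ATP (1.25 mM final); secreted IL-1B measured by AlphaLISA after 16 hr, decreased signal indicating inhibition.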
ALOX12 inh = Primary qHTS assay for inhibitors of human arachidonate 12S-lipoxygenase (ALOX12): Round 2. Polyunsaturated fatty acid lipoxygenase ALOX12 (Homo sapiens), P18054. purified 12hLO, xylenol orange hydroperoxide absorbance. Potency, µM (top dose mostly 108 µM), without a hit: at the top dose activity change, negative = inhibition, hits mostly inhibitors. hit rate 1.1% among 580,000. AID 1671190, 2021; further: potency means the concentration at half of the fitted maximal effect
Target sequence (P18054 whole entry, looked up): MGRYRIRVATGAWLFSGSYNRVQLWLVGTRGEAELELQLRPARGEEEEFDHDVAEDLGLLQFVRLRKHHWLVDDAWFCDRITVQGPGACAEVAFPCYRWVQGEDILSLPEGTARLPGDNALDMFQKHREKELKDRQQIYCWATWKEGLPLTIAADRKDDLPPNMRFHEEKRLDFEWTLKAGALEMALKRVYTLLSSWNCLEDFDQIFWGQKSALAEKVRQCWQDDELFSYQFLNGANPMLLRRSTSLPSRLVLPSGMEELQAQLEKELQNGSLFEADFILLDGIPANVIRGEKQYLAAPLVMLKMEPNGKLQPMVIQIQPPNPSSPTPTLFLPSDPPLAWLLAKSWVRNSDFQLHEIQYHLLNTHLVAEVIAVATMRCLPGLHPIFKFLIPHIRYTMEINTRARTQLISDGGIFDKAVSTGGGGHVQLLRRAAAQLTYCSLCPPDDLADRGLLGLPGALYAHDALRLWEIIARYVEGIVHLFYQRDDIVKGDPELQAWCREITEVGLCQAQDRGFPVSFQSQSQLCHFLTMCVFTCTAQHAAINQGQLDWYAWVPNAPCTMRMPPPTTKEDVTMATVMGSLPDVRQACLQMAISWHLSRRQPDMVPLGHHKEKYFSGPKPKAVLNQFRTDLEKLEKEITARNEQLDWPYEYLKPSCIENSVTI
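Purified human 12hLO (150 nM final) in 25 mM Hepes, 0.01% Triton X-100, pH 7.0 was preincubated 15 min at room temperature with compound. Then 40 uM arachidonic acid was added, 30 min. Hydroperoxide was read by Fe-XO absorbance ratio 573/405 nm.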
HT1080 IDH1KD tx = qHTS for induction of synthetic lethality in tumor cells producing 2HG: qHTS for the HT-1080-IDH1KD cell line | Potency, µM (top dose mostly 46.1 µM), without a hit: top-dose activity, negative = toxicity, usual class: cytotoxic | hit rate 2% among 360,000 | HT-1080 IDH1 knockdown viability, ATP luminescence, 48 h | AID 686971, 2013;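 further: potency means the concentration at half of the fitted maximal effect; 0% = DMSO wells and -100% = cell-free medium wells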
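HT-1080-IDH1KD cells (IDH1 knocked down), 750/well in RPMI with 5% FBS, treated with compound 48 h at 37 degrees C. Viability by CellTiter-Glo luminescence, normalised to DMSO and no-cell wells; concentration-response curves classed.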
TDP1 cell CPT = qHTS for Inhibitors of human tyrosyl-DNA phosphodiesterase 1 (TDP1): qHTS in cells in presence of CPT | chicken DT40 Tdp1-/-;hTDP1 cells + 20 nM CPT, ATP luminescence, 48 h | Potency, µM (series often up to 46.2 µM), inactives show at the highest dose activity change, negative = growth inhibition, most hits filed as inhibitors | hit rate 12% among 420,000; further: potency means the concentration at half of the fitted maximal effect; nearly all actives have a fitted effect of over 55% in size
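Cell growth measured by CellTiter-Glo luminescence after a minimum 48 h, 37 C compound exposure with 20 nM CPT in Tdp1-knockout DT40 cells stably expressing hTDP1, seeded 400/well; qHTS titration format.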
HT1080-NT tox = qHTS for induction of synthetic lethality in tumor cells producing 2HG: qHTS for the HT-1080-NT fibrosarcoma cell line | AID 686970, 2013 | HT-1080-NT fibrosarcoma viability, CellTiter-Glo ATP luminescence, 48 h | Potency, µM (doses to about 46.1 µM), for inactives: at the highest dose activity, negative = less viability, usual class: cytotoxic | hit rate 1.6% among 360,000;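 further: NT is the 2HG producing partner of a matched IDH1 knockdown line; potency means the concentration at half of the fitted maximal effect; 0% = DMSO-treated cells and -100% = media-only wells without cells; nearly all actives have a fitted effect of over 55% in size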
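A 48-hour cytotoxicity screen used HT-1080-NT cells plated 2 hours before compound delivery. ATP-based CellTiter-Glo luminescence measured viability, normalized to DMSO and no-cell controls.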
The depositor's hits bear a star; ? = inconclusive; . = no result given; ! = not active in a repeat; [ ] = remark or other dose. Many of the other results were omitted from the sample, so hits are more common in it than they were. Unless noted, the call rests on the fitted dose curve; in most records, active means well fitted curve in the direction sought with a large enough effect; inconclusive means small, poorly fitted or top-dose-only effect, or another doubt; inactive means no such curve, though single readings can be large; an effect the other way counts as inactive or inconclusive. Unless noted, on the % scale 0 is the no-effect control and ±100 the full control effect.

SMILES	DT40 TDP1 no CPT	IL-1B inflam inh	ALOX12 inh	HT1080 IDH1KD tx	TDP1 cell CPT	HT1080-NT tox
Cc1ccc(N2C(=O)C3C4C=CC(CNC(=S)N5CCN(c6cccc(C)c6)C(C)C5)(O4)C3C2=O)cc1 (stereo not given)	4.6µM*	27	-23%	-3%	9.2µM*	30%
COc1cc(-c2cc(C(=O)NCCc3ccc(S(N)(=O)=O)cc3)c3ccccc3n2)cc(OC)c1OC	3.3µM*	-52*	-10%	-4%	4.1µM*	-1%
COCCCNC(=O)c1cnc2sc(N3CCCCC3)nn2c1=O	-12%	.	-6%	.	-7%	.
COc1cc(OC)c2c(C)c(CC(=O)NCCN3CCOCC3)c(=O)oc2c1	.	.	10%	.	.	.
Cc1cccc(N2C(=O)CC(Sc3ccccc3C(=O)O)C2=O)c1 (stereo not given)	?	-12	-23%	13%	?	17%
COc1ccc(-c2nc3cnccn3c2Nc2ccc(C)cc2)cc1	15µM*	89	10%[57.4 µM]	3%	15µM*	-7%
COc1ccc2cnn(CC(=O)Nc3ccccc3)c(=O)c2c1OC	.	.	14%	.	.	.
O=C(O)c1ccc2c(=O)n3c(nc2c1)/C(=C/c1cccc(O)c1)CC3	1%	0	7.9µM*	12%	1%	12%
COc1ccc(-n2nc3c(N4CCC(C(=O)N5CCCCCC5)CC4)nnc(C)c3c2C)cc1	?	-15	4%	?	?	-18%
COc1ccccc1/C=C/C(=O)NCCC1=CCCCC1	-25%	-50*	-5%	10%	-28%	4%
Cc1ccccc1OCC(O)Cn1c(=N)n(Cc2ccccc2)c2ccccc21 (stereo not given)	5.2µM*	-106*	?	16µM*	4.1µM*	15µM*
COc1ccc(Cl)cc1NC(=O)CSc1ccc(-c2sc(C)nc2C)nn1	10µM*	.	-19%	.	13µM*	.
Cc1ccc(C2Cn3nnc(-c4noc(-c5ccoc5)n4)c3CO2)cc1 (stereo not given)	.	.	37%	.	.	.
CCOc1ccc(-c2cc(-c3nc(-c4ccc(OCC)cc4)no3)[nH]n2)cc1	.	.	33%	.	.	.
O=[N+]([O-])c1ccc(N/N=C/c2cccc(O)c2)cc1	21µM*	-88*	?	?	?	?
CC(=O)Nc1cccc(-c2ccnc3c2CC(C(=O)Nc2cccc(N(C)C)c2)O3)c1 (stereo not given)	10µM*	0	-19%	?	13µM*	?
COc1cc(CCCN2CCNC[C@@H]2Cc2ccccc2)cc(OC)c1OC	6%	-21	-7%	3%	-10%	4%
COc1cnc(-c2ccccc2)nc1Oc1ccc(C(C)(C)C)cc1	-25%	-1	-4%	-11%	-9%	-6%
O=C(N/N=C\c1ccc(-c2ccc([N+](=O)[O-])cc2)o1)C1COc2ccccc2O1 (stereo not given)	23µM*	-22	-23%	-15%	?	-4%
Cc1ccsc1C(=O)N1CC(Oc2ccc(-c3nc(-c4ccccc4)no3)cc2)C1	.	.	14%	.	.	.
c1ccc(-c2nc(-c3cccs3)[nH]c2-c2ccccc2)cc1	?	-3	1%	-29%	?	2%
CCOC(=O)C1=CCN(S(=O)(=O)c2ccc(C)cc2)C1c1ccc(C(C)C)cc1 (stereo not given)	18µM*	17	-16%	?	18µM*	-26%
C/C(=N\OC(=O)c1ccccc1Br)c1ccc(C)cc1	.	.	4%	.	.	.
COCCC(=O)Nc1ccc2c(c1)CN(C(=O)CCSC)CC2	2%	0	-13%	8%	-5%	8%
Cc1ccc2c(CNCc3ccc(C)o3)c(C(=O)O)n(Cc3ccc(F)cc3)c2c1	16µM*	.	-21%	.	?	.
SMILES	DT40 TDP1 no CPT	IL-1B inflam inh	ALOX12 inh	HT1080 IDH1KD tx	TDP1 cell CPT	HT1080-NT tox
CC1CC(=O)Nc2ccccc2S1(=O)=O (stereo not given)	?	1	4%	0%	4%	-5%
Cc1nc2c(-c3ccc(F)cc3)c(C)nn2c(C)c1CCC(=O)N1CCN(c2ccc(F)cc2)CC1	18µM*	-22	-19%	-2%	18µM*	-2%
COc1ccc(Br)c(Cn2c(C)c(C(=O)N(C)Cc3ccc(F)cc3)sc2=O)c1	?	-23	-1%	?	?	1%
C[C@@H](C(=O)O)c1ccc(-c2ccccc2)c(F)c1	2%	.	288%	.	5%	.
CCc1c(-c2ccc(Br)cc2)ncn1Cc1cccc(-c2ccccc2)c1	5.2µM*	-62*	?	?	7.3µM*	?
CCOc1ccccc1N1CC(c2nc3ccccc3n2CCOc2ccc(OC)cc2)CC1=O (stereo not given)	18µM*	.	-25%	.	?	.
CCN1CCN(c2ccc(S(=O)(=O)N3CCCCC3)cc2NC(=O)C(C)Oc2ccc(F)cc2)CC1 (stereo not given)	18µM*	?	45µM*	11%	18µM*	2%
C/C(=N\NC(=O)c1ccoc1C)c1ccc(Cl)s1	4%	?	12%	6%	5%	1%
COC[C@@H]1OC[C@@]2(C)C3CC[C@@H](O)[C@@H](CC(=O)NCc4cccs4)[C@]3(C)CC[C@H]2O1 (stereo not given in full)	.	.	14%	.	.	.
COc1cnc(-c2ccccn2)nc1Oc1ccc(Cl)c2ccccc12	1.2µM*	-10	-3%	-29%	1.3µM*	-12%
Cc1nc2ccc(C(=O)N3c4ccccc4N=C(c4ccc(C(F)(F)F)cc4)C3C(=O)NC(C)(C)C)cc2[nH]1 (stereo not given)	15µM*	37	-2%	?	?	?
COc1ccc(CNC(=O)Cn2nc(-c3ccc(OC)c(OC)c3)ccc2=O)cc1OC	.	.	16%	.	.	.
C=CCc1ccccc1OCC(O)CN1CCN(CCN2C(=O)c3cccc4cccc(c34)C2=O)CC1 (stereo not given)	?	-70*	?	-19%	?	-12%
Oc1ccccc1OCCOc1ccccc1OCCOc1ccccc1O	21µM*	?	58%	-9%	?	-12%
Cc1c(C)n(CCc2ccccc2)c2ncnc(NCCCN(C)C)c12	?	-72*	2%	?	?	?
CN(C)S(=O)(=O)c1ccc2nnn(OCC(=O)NC34CC5CC(CC(C5)C3)C4)c2c1	26µM*	13	-12%	1%	?	1%
O=C(Nc1ccc2c(c1)OCO2)Nc1ccc(F)cc1F	2.3µM*	0	-2%	0%	3.7µM*	-5%
O=C(Nc1ccc(OC(F)(F)F)cc1)C1CCCN(C(=O)c2ccc(Cl)cc2)C1 (stereo not given)	12µM*	-28	244%	-22%	16µM*	-25%
Cc1cccc(N2CCN(C(=O)c3ccc4ccccc4c3)CC2C)c1 (stereo not given)	?	?	-28%	1%	?	-6%

High-throughput results as filed in PubChem.
